# Compound activity deposited in PubChem BioAssay by Bradner/Qi Labs at DFCI.
# CBX7 inh: blocks human CBX7 binding to H3K27me3 peptide | normalised signal (fraction of DMSO) (test concentration not listed) | 66,000 compounds, 1.1% hits | O95931 | AlphaScreen His6-CBX7 / biotin-H3K27me3 peptide binding; stronger effect = lower value; in the data active = normalised signal below about 0.5
# Target sequence (O95931 whole entry, looked up): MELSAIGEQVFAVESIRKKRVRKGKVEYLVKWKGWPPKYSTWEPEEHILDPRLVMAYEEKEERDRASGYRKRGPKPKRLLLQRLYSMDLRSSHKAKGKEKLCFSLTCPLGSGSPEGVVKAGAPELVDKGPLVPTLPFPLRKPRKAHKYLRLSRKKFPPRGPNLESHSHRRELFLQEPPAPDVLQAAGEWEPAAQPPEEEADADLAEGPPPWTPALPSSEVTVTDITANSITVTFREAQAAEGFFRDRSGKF
# * marks the source's active call; other numbers are inactive results. Many of the other results were omitted from the sample, so hits are more common in it than they were.
SMILES,CBX7 inh
CCC(=O)Nc1nc(C)c(-c2csc(Nc3ncccn3)n2)s1,1.08
N#Cc1nc(COc2ccccc2F)oc1N1CCN(Cc2ccccc2)CC1,0.456*
CC(=O)Nc1ccc(Oc2nnc(C)c3ccccc23)cc1,1.02
COCc1nnc(NC(=O)c2ccc(S(=O)(=O)N3CCCC3)cc2)o1,0.573
COc1ccc(Cl)cc1NC(=O)c1c(NCc2cccs2)sc2c1CCCC2,0.817
O=c1nc(-c2ccccc2)c2cc(Br)ccc2[nH]1,0.954
Cc1ccc(OCCN2CCN(c3ccc(C)c(C)c3)CC2)cc1,0.403*
COc1ccc(OC)c2[nH]c(=O)c(CCNC(=O)c3cc(Br)ccc3Cl)cc12,1.01
O=S(=O)(c1ccccc1)c1nc(-c2ccccc2F)oc1N1CCCCCC1,0.98
COc1cc(OC)cc(-c2nnc(NC(=O)c3ccc(S(=O)(=O)N4CCCC4)cc3)o2)c1,0.859
COc1ccc(-n2nnc3c(=O)n(CC(=O)NCc4ccc(F)cc4)cnc32)cc1,0.927
COc1ccccc1C(NC(=O)C(C)C)c1cc(Cl)c2cccnc2c1O (configuration not stated),0.715
Cc1ccccc1OCc1nc(C#N)c(N2CCN(c3ccccc3)CC2)o1,0.42*
COCCn1cc(C(=O)NCC2COc3ccccc3O2)c2c3ccccc3n(C)c2c1=O (configuration not stated),1.06
O=C1CCCc2c1[nH]c1ccc(C3CCCCC3)cc21,0.884
COC(=O)CSc1nnnn1-c1ccc(C(N)=O)cc1,1.07
Cc1oc(-c2ccccc2F)nc1CN1CCC(C(=O)NCCCSC2CCCCC2)CC1,0.997
O=C(NC(c1ccccc1)c1ccccc1)C1CCCN(S(=O)(=O)c2cccc3cccnc23)C1 (configuration not stated),0.884
Oc1c(Br)cc(CN2CCCCC2)c2cccnc12,0.00571*
Cc1ccc(N2C(=O)c3ccccc3C2Nc2cc(C)cc(C)c2)nc1 (configuration not stated),0.925
CCC(C)NC(=O)Cn1nc(-c2ccccc2)ccc1=O (configuration not stated),1.03
COc1ccc(CSc2cccc3cccnc23)cc1[N+](=O)[O-],0.852
O=C(Nc1ccc(-c2nc3cc(Cl)ccc3o2)cc1)c1cccnc1,0.936
O=c1c2nnn(Cc3ccc(F)cc3)c2ncn1Cc1ccc(Br)cc1,0.949
Cc1ccc(-c2noc(CCC(=O)NC(C)CCc3ccccc3)n2)cc1 (configuration not stated),1.06
SMILES,CBX7 inh
CC(C)CCNC(=O)C1CC(=O)N(C2CCCCCC2)C1 (configuration not stated),1.02
COCCNC(=O)CCC(=O)Nc1ccc2nc(N3CC(C)CC(C)C3)cc(C)c2c1 (configuration not stated),1.01
CCOc1ccccc1CNC(=O)CCc1cn(C)c2ccccc12,0.845
Cc1ccccc1Nc1c(-c2cccnc2)nc2cccc(C)n12,0.924
CCCCCn1c(=O)[nH]c2cc(C(=O)NCc3ccccn3)ccc2c1=O,0.106*
COc1ccccc1NC(=O)c1c(NCc2sccc2C)sc2c1CCCCC2,0.551
CC(=O)Nc1ccc(Nc2nc(-c3c(C)nc4ncccn34)cs2)cc1,1.02
CCOC(=O)C1CCN(c2c(N3CCN(Cc4ccc5c(c4)OCO5)CC3)c(=O)c2=O)CC1,1.07
O=C(CCc1ccccc1)NC(c1cccs1)c1cc(Cl)c2cccnc2c1O (configuration not stated),0.45*
COc1ccc2nc(N3CCC(C(=O)NCCN4CCCCC4C)CC3)sc2c1 (configuration not stated),1.14
CCOC(=O)COc1ccc2c(=O)c(-c3ccc4c(c3)OCCO4)c(C(F)(F)F)oc2c1,0.977
Cc1cc(C)cc(N2CC(c3nc4ccccc4n3CCOc3ccccc3)CC2=O)c1 (configuration not stated),1.07
Cn1c(SCC(=O)NCc2ccccc2Cl)nnc1-c1c[nH]c2ccccc12,0.979
O=C(Nc1nnc(C2CC2)o1)c1ccc(S(=O)(=O)N2CCOCC2)cc1,0.443*
CC(=O)N1CCc2cc(S(=O)(=O)N3CCN(c4cc(C)ccc4C)CC3)ccc21,1.1
Cc1[nH]nc(-c2ccc(O)c(C)c2O)c1Oc1ccccc1,0.635
CCOc1cc(O)c(-c2n[nH]c(C)c2Oc2ccccc2)cc1CC,0.752
Cc1ccc(NC(=O)C2CCN(c3nnc(-n4cccc4)s3)CC2)c(Cl)c1,1.01
O=C(CC1Oc2ccccc2NC1=O)Nc1cccc2ccccc12 (configuration not stated),1.06
COc1ccc(-c2csc(Nc3ccccc3OC)n2)cc1Br,0.809
O=C(Nc1nnc(C2CC2)o1)c1ccc(S(=O)(=O)N2CCCCC2)cc1,0.0124*
COc1ccc(C(=O)c2cn(Cc3ccc(Cl)cc3)c3ccccc3c2=O)cc1,0.624
COc1ccccc1Nc1nc(-c2c(C)nc3cc(C)ccn23)cs1,0.763
COc1ccc(N2CCN(c3oc(COc4ccc(F)cc4)nc3C#N)CC2)cc1,0.552
CCC1CCCCN1S(=O)(=O)c1ccc(C(=O)Nc2nnc(C3CC3)o2)cc1 (configuration not stated),0.746
SMILES,CBX7 inh
Cc1ccc(C(NC(=O)CC(C)C)c2ccc3cccnc3c2O)cc1 (configuration not stated),0.628
COc1ccc(C(NC(=O)CC(C)C)c2ccc3cccnc3c2O)cc1OC (configuration not stated),0.0613*
COc1cc(-c2nc(-c3ccccc3)c(-c3ccccc3)[nH]2)ccc1O,1.07
COc1cc(OC)c(NC(=O)CC2Oc3ccc(C)cc3NC2=O)cc1Cl (configuration not stated),1.02
CC(C)CCNC(=O)c1cc(=O)[nH]c2ccc(S(=O)(=O)N3CCCCCC3)cc12,1.03
COc1ccc(-c2csc(Nc3ccc(S(N)(=O)=O)cc3)n2)cc1C,0.549
O=C(Nc1sc2c(c1C(=O)N1CCCCCC1)CCCC2)c1ccccc1F,1.01
CC(=O)c1cccc(Nc2nc(-c3cccs3)cs2)c1,0.861
CCN(CC)S(=O)(=O)c1ccc2c(c1)N(CC(=O)NCCc1ccc(Cl)cc1)C(=O)CO2,1.1
CCOc1ccc(CCNC(=O)CCCc2cn(C)c3ccccc23)cc1OCC,1.01
CCOc1ccc(CNc2ccc3c(c2)ncn3CC)cc1,0.862
O=C(CCCN1C(=O)c2cccnc2C1=O)NC(c1ccccc1)c1ccccc1,1.12
Cc1nc2ccc(S(=O)(=O)N(C)CC(=O)NC3CCCc4ccccc43)cc2s1 (configuration not stated),1.16
Cc1ccn2c(NC(=O)COc3ccc(Cl)cc3Cl)c(-c3ccc(F)cc3)nc2c1,1.02
O=C(CN1C(=O)CSc2ccccc21)NCCN1CCOCC1,0.479*
COc1ccc(-c2cc(C(=O)Nc3nnc(C)s3)c3ccccc3n2)c(OC)c1,1.09
COc1cccc(-n2nc(C(=O)Nc3ccccc3F)c3ccccc3c2=O)c1,0.996
CCCCN(C)S(=O)(=O)c1ccc(C(=O)Nc2ccc(-c3nc4ccccc4[nH]3)cc2)cc1,0.945
CC1CCN(c2oc(-c3ccccc3)nc2C#N)CC1,0.412*
Fc1ccc(C(c2ccc(F)cc2)N2CCN(CCCc3c[nH]c4ccccc34)CC2)cc1,0.487*
